We go through 15 compounds from PubChem BioAssay.

SMILES strings stand for the structures. Calls of active or inactive are those of the source.

The nature of test [1]: A549 cell viability effects, profiling panel, calcein-AM fluorescence, 48 h, basal (AID 1162). As to conditions: higher = more signal.
Test [2] in a line: adipocyte viability effects, profiling panel, cell-based, 3T3-L1 adipocytes, calcein-AM fluorescence, 48 h, basal (AID 1163). Particulars: 3T3-L1 adipocytes viability, higher = more signal.
The nature of test [3]: HepG2 cell viability effects, profiling panel, calcein-AM fluorescence, 48 h, basal (AID 1164). Particulars: higher = more signal.
A short description of test [4]: MM1S cell viability effects, profiling panel, calcein-AM fluorescence, 48 h, basal (AID 1165).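 Note: viability of MM1S multiple myeloma cells under basal unstimulated conditions.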 Particulars: higher = more signal.
Test [5] in a line: basal RPMI8226 viability, no added stimulus, profiling panel, cell-based, calcein-AM fluorescence, 48 h, PK04 Diversity Set (AID 1166).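 Note: cells grown under basal conditions without added stimulus.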 Particulars: RPMI8226 myeloma viability, higher = more signal.
The nature of test [6]: basal HepG2 mitochondrial membrane potential changes, profiling panel, cell-based, JC-1 fluorescence, 24 h, 100 nL compound (AID 1167). As to conditions: higher = more signal.
Test [7] in a line: basal 3T3-L1 adipocyte mitochondrial potential changes, profiling panel, cell-based, JC-1 fluorescence, 3T3-L1 adipocytes, 24 h, 100 nL compound (AID 1168). Particulars: JC-1 mitochondrial fluorescence, higher = more signal, called active from +8 up or from −8 down.
Test [8] is described as follows: basal RPMI8226 mitochondrial membrane potential changes, profiling panel, cell-based, JC-1 fluorescence, 24 h, 100 nL compound (AID 1169). As to conditions: RPMI8226 myeloma, JC-1 mitochondrial potential fluorescence, higher = more signal.
A short description of test [9]: basal MM1S mitochondrial membrane potential changes, profiling panel, cell-based, JC-1 fluorescence, 24 h, 100 nL compound (AID 1170). Particulars: higher = more signal.
Test [10] can be described thus: A549 lung cancer cell viability effects, profiling panel, resazurin fluorescence, 24 h, PK04 Diversity Set (AID 1171). Particulars: higher = more signal, called active from +8 up or from −8 down. In general terms: Alamar Blue is a resazurin reagent that responds to reducing activity.
Note: test concentration not given here.

In the case of `C=CCN1C(=O)[C@]2(O[C@H](CCO)[C@@H]([Si](C)(C)c3ccc(OC)cc3)[C@@H]2C)c2cc(N3C(=O)c4ccccc4Oc4ccccc43)ccc21`, the z-score is -3.65 in test [1]; 0.139 in test [2]; -4.64 in test [3]; -2.73 in test [4]; -4.35 in [5]; -2.08 in [6]. Besides, the z-score in test [7] was -0.599 (inactive); in test [8], -1.04; in test [9], -2.15; in [10] it was -5.48 (inactive).

Take `CCCCC(=C=CC[C@@H](O)c1ccccc1OCCO)C[C@@H](O)c1ccccn1`: the z-score was -0.158 in test [1]; -0.48 in test [2]; 0.242 in test [3]; -0.35 in [4]; -0.84 in test [5]; -0.16 in [6]. Further, the z-score in test [7] is 0.341 (inactive); in test [8], 0.495; in [9], -0.179; in test [10] it was 0.756 (inactive).

`CCOC(=O)C1=CCC(c2cccn2C(=O)OC(C)(C)C)N(S(=O)(=O)c2ccc(C)cc2)C1` (stereo not given): the z-score in [1] was -0.982; in [2], -0.838; in [3] it was -0.168; in [4], -3.2; in test [5], -3.67; in test [6], 2.22. Besides, the z-score in [7] is 0.066 (inactive); in test [8] it was -1.11; in test [9] it was -2.93; in test [10] it was -0.373 (inactive).

For `[N-]=[N+]=Nc1ccccc1C[C@@]1(C(=O)NCC(O)CO)N=C(c2ccc(OCCCO)cc2)O[C@@H]1c1ccccc1N=[N+]=[N-]` (stereo not given in full), the z-score in [1] was -3.97; in test [2], -0.0164; in test [3] it was -4.63; in test [4], -3.55; in [5] it was -3.85; in [6], -2. In addition, the z-score in test [7] was -0.264 (inactive); in test [8], -1.21; in test [9] it was -1.34; in [10] it was -3.27 (inactive).

On to `C=CC[C@@]1(C(=O)NCCCOC)N=C(c2ccc(OCCCO)cc2)O[C@@H]1c1ccccc1CN=[N+]=[N-]`, for which the z-score was -0.287 in test [1]; 0.532 in [2]; 0.569 in [3]; -0.459 in test [4]; -0.885 in test [5]; 2.5 in [6]. For the same compound, the z-score in test [7] is 0.738 (inactive); in test [8] it was -0.728; in test [9], 0.0149; in [10], 0.41 (inactive).

For the compound `COC(=O)C(CC#Cc1ccc2c(c1)[C@]1(C(=O)N2)[C@H](C(=O)N2CCN(c3ncccn3)CC2)[C@H]2C(=O)O[C@H](c3ccccc3)[C@H](c3ccccc3)N2[C@@H]1c1ccc(O)cc1)C(=O)OC`, the z-score is 0.489 in [1]; -0.569 in test [2]; 1.24 in test [3]; 0.142 in [4]; -2.03 in [5]; -0.921 in [6]. Moreover, the z-score was 0.00989 (inactive) in test [7], -1.09 in test [8], -0.205 in test [9] and -0.423 (inactive) in test [10].

With `[N-]=[N+]=NCc1ccccc1[C@H]1OC(c2ccc(OCCCO)cc2)=N[C@@]1(Cc1ccccc1N=[N+]=[N-])C(=O)O`, the z-score in [1] was -0.374; in [2], -1.69; in test [3], 0.312; in test [4], -0.934; in test [5], -0.984; in [6] it was -2.04. Besides, the z-score in test [7] is 0.0914 (inactive); in test [8] it was -0.763; in test [9], -0.596; in test [10], 0.216 (inactive).

Turning to `COCCOC(=O)N1C(=O)[C@@]2(c3cc(C#CCC(C(=O)OC)C(=O)OC)ccc31)[C@H](C(=O)N1CCc3cc(OC)c(OC)cc3C1)[C@H]1C(=O)O[C@H](c3ccccc3)[C@H](c3ccccc3)N1[C@@H]2c1ccccc1OCCO`, the z-score in [1] is 0.184; in test [2], 0.964; in test [3], -0.717; in [4] it was -2.22; in [5], -0.619; in [6], 0.543. Besides, the z-score in test [7] was 1.14 (inactive); in test [8], -0.946; in test [9] it was -1.05; in [10], 0.853 (inactive).

On to `C=C(COC)/C(=C/C[C@@H](OC(C)=O)c1cccc(OCCO)c1)c1cnc2ccccc2c1`, for which the z-score in [1] is 0.37; in test [2], 1.35; in [3], -0.705; in test [4], -0.588; in test [5], -0.461; in [6], 0.902. The z-score was -0.0217 (inactive) in test [7], 0.0629 in test [8], 0.627 in [9] and -0.736 (inactive) in test [10].

Regarding `C=C(CCCC)C(=O)CC[C@@H](OC(C)=O)c1ccc(OCCO)cc1`, the z-score in [1] was -0.0836; in test [2], 0.997; in [3] it was -0.439; in test [4], -1.97; in test [5], -1.92; in test [6], -0.338. The z-score in test [7] was -0.362 (inactive); in test [8], -0.793; in [9], -0.36; in test [10] it was 0.325 (inactive).

Regarding `COC(=O)[C@]1(Cc2ccccc2CN=[N+]=[N-])N=C(c2ccc(OCCCO)cc2)O[C@@H]1c1ccccc1N=[N+]=[N-]`, the z-score is -3.25 in test [1]; -0.028 in test [2]; -5.51 in test [3]; -3.55 in test [4]; -4 in test [5]; 1.52 in [6]. The z-score in test [7] is -0.387 (inactive); in test [8], -1.06; in test [9], -2.47; in test [10] it was -2.73 (inactive).

Regarding `O=C1C2C=CC(C(O)c3ccccn3)N(Nc3ccc([N+](=O)[O-])cc3)C2C(=O)N1c1ccccc1` (stereo not given), the z-score was -0.264 in [1]; -0.723 in test [2]; 0.19 in [3]; -0.416 in test [4]; -0.737 in [5]; -1.47 in [6]. Besides, the z-score is -1.83 (inactive) in test [7], -0.187 in test [8], -1.13 in test [9] and -0.0475 (inactive) in [10].

Consider `CN1C(=O)C2C=CC(C(O)c3ccc([N+](=O)[O-])cc3)N(Nc3ccccc3)C2C1=O` (stereo not given), for which the z-score in [1] was -1.06; in test [2], -1.33; in test [3], -0.581; in test [4], 0.13; in [5], -0.772; in test [6], -1.05. Besides, the z-score in [7] was -1.92 (inactive); in test [8], -0.199; in test [9] it was -0.522; in test [10] it was -1.36 (inactive).

`O=C(NCC(F)(F)F)[C@@H]1c2ccccc2C(=O)N(Cc2cc(C(F)(F)F)cc(C(F)(F)F)c2)[C@H]1c1ccc(CO)cc1`: the z-score was 0.964 in test [1]; -0.0843 in test [2]; 1.42 in [3]; -0.202 in [4]; 1.07 in test [5]; 1.95 in [6]. Also, the z-score in test [7] is 1.36 (inactive); in test [8], 0.801; in test [9], -0.626; in test [10] it was 0.651 (inactive).

As for `CC[C@H]1C2=C3C(CC[C@H]4C(OCc5ccc(F)cc5C(F)(F)F)OC[C@](C)([C@@H]34)N(C(=O)OC(C)(C)C)C2)C(COC(C)=O)C1COC(C)=O` (stereo not given in full), the z-score in test [1] was -0.128; in [2] it was -0.154; in test [3], 0.228; in test [4], -0.814; in test [5], -2.5; in [6], 3.43. Also, the z-score in [7] is -1.43 (inactive); in test [8], -0.555; in test [9], -1.29; in test [10], 0.226 (inactive).
